Cardiac RTF inh: cardiac RTF calcium desensitization | inhibition, % at 7.15 µM | IANBD-labeled cardiac RTF, Ca2+ fluorescence | P19429+P45379 | hit rate 0.12% among 340,000;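 active means inhibition above the mean inhibition of all tested compounds plus 3 SD, cut at about 17% in these data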;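 further: assay run at fixed EC70 calcium of 1.6 mM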
cardiac RTF act: increases calcium sensitivity of human cardiac regulated thin filaments | hit rate 0.24% among 340,000 | IANBD-labeled TnC RTF fluorescence at EC20 calcium; 0% EC20 calcium, 100% full calcium | activation, % at 7.2 µM | P19429+P45379;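 active means activation above the mean over all tested compounds plus 3 SD, cut at about 30% in these data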;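 further: rise in fluorescence read as greater calcium sensitivity of cardiac thin filaments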
CRFBP-R2 agonist: CRF-BP/CRF-R2 complex agonism | activation, % at 13.2 µM | hit rate 0.46% among 350,000 | HEK293 CRF-R2/CRF-BP, calcium dye fluorescence (FLIPR); percent of saturating CRF peptide response;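 active means activation of at least 50%, plus an integration ratio under a set limit after plate pattern correction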
ANO1 block: blocks the mouse calcium-activated chloride channel TMEM16A | Q8BHY3 | HEK293 TMEM16A/YFP iodide influx fluorescence, ionomycin | normalized B-score (activity score, 25-100; higher = stronger inhibition) at 10 µM | hit rate 1.2% among 310,000;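 active means ratio plate-corrected score three or more library SD toward inhibition, starting fluorescence score within five deviations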;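 further: score derived from kinetic fluorescence span divided by baseline fluorescence per well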
CRFR2-BP antag: blocks CRF-induced signaling of the CRF-BP/CRF-R2 complex. HEK293 CRF-R2/CRF-BP, CRF-induced calcium fluorescence. inhibition, % at 11.8 µM. hit rate 0.59% among 350,000;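 active means inhibition of the ligand-induced calcium signal above about 50% at the single tested concentration, limit read from the data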
ANO1 activ: activators or potentiators of mouse TMEM16A chloride channel. Q8BHY3. AID 623877. HEK293 TMEM16A/YFP-H148Q/I152L, iodide quench fluorescence; active compounds read low. B-score at 10 µM. hit rate 0.3% among 340,000;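 active means fluorescence-ratio B-score plate-corrected deviation score at least 3 library SD below zero, with starting fluorescence score within 5 deviations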;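 further: channel opened by trigger with iodide after compound preincubation; score built on the fluorescence ratio of max minus min over baseline; more negative score means more quench and so TMEM16A activation or potentiation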
Each line names hits and unclear results; the compound was inactive in the other large screens; ! = a repeat was not active. This is a sample that favours compounds with a hit; in the whole collection about 2.4% have one here.

CC(C)C(C)(C#N)NC(=O)CSc1nnc(-c2ccccc2)o1 (stereo not drawn)	none
CCc1cccc(NC(=O)CCCn2nc(C)c3c(C)n(-c4ccccc4)nc3c2=O)c1	none
Cc1nnc(SCC2=C(C(=O)O)N3C(=O)[C@@H](NC(=O)Cn4cnnn4)[C@H]3SC2)s1	ANO1 block 100!
CCCCC(=O)N/N=C/c1ccc(-c2ccc([N+](=O)[O-])cc2)o1	none
CCOC(=O)c1c(S(=O)(=O)NCC(=O)N2CCN(c3ccc(OC)cc3)CC2)c(C)n(C)c1C	none
COC(=O)CC(NC(=O)c1ccc(C)cc1)c1ccccc1 (stereo not drawn)	none
O=C1CC(N(CCc2ccccc2)C(=S)Nc2ccccc2)C(=O)N1c1ccccc1 (stereo not drawn)	none
Cc1noc(C)c1C(=O)N(CC(C)C)c1nc2ccccc2s1	none
C=CCn1c(SCC(=O)Nc2cccc(OC)c2)nnc1-c1cccnc1	none
S=c1[nH]nc(-c2n[nH]c3c2CCC3)n1/N=C/C=C/c1ccco1	none (no result: Cardiac RTF inh, cardiac RTF act)
COc1ccc(CNC(=O)CN2CCN(S(=O)(=O)c3cc(Br)ccc3Br)CC2)cc1OC	CRFR2-BP antag 60 (no result: ANO1 block)
CC(c1ccccc1)N1C(=O)c2ccc(C(=O)Nc3ccc(Br)cc3C(=O)O)cc2C1=O (stereo not drawn)	ANO1 block 100, CRFR2-BP antag 59
COc1ccccc1-c1nnc(SCC(=O)N2CCCC2)o1	none
Cc1c(CC(Cl)(Cl)Cl)c2c(n1O)CC(C)(C)CC2=O	CRFBP-R2 agonist 55.0, CRFR2-BP antag 74.3
Cc1cccc(NC(=O)c2cc(S(=O)(=O)c3ccccc3)ccc2Cl)c1	CRFR2-BP antag 62.0
CCOC(=O)C(NC(=O)CC(C)C)(Nc1sc(C)c(CC)c1C#N)C(F)(F)F (stereo not drawn)	CRFR2-BP antag 51
CC(=O)c1cccc(NC(=O)c2ccccc2N(Cc2ccccc2)S(C)(=O)=O)c1	none
O=C(c1ccc(Oc2ccc([N+](=O)[O-])cc2)cc1)N1CCCCCC1	ANO1 block 25
Cc1onc(-c2ccccc2Cl)c1C(=O)NCc1ccc(N2CCCC2=O)cc1	CRFR2-BP antag 57
O=C(CSc1nnc(Cn2nnc3ccccc32)o1)N(Cc1ccc(Cl)cc1)c1ccccc1	ANO1 block 100
Cc1ccc(NS(=O)(=O)c2cc([N+](=O)[O-])ccc2NNC(=S)Nc2cccc(Cl)c2)c(C)c1	ANO1 block 100
CCOC(=O)C1=NN(C(=O)c2ccc(C)cc2)C(O)(c2ccc(Cl)cc2)C1 (stereo not drawn)	CRFBP-R2 agonist 90, ANO1 block 100
C/C(=N\N1CCN(c2ccc(Cl)cc2)CC1)c1cccc([N+](=O)[O-])c1	ANO1 block 25
O=C(CCNNC(=O)c1ccncc1)NCc1ccccc1	ANO1 activ -14
COc1ccc(S(=O)(=O)Nc2ccccc2-c2nnn(CC(=O)Nc3ccccc3OC)n2)cc1	none
Cn1c(=O)c2c(ncn2CC(=O)OCCCC(=O)c2ccc(Br)cc2)n(C)c1=O	none (no result: ANO1 block)
COc1ccc(N/C(N)=N/c2nc(C)cc(C)n2)cc1	CRFBP-R2 agonist 70 (no result: Cardiac RTF inh, cardiac RTF act, ANO1 block, ANO1 activ)
CCN(C(=O)CSc1nc(C)nc2sc(C)c(C)c12)c1ccc(F)cc1	ANO1 activ -41 (no result: ANO1 block)
COc1ccccc1N1CCN(C2CCCCC2NS(=O)(=O)c2ccc(Cl)cc2)CC1 (stereo not drawn)	CRFBP-R2 agonist 212, ANO1 activ -33
NS(=O)(=O)c1ccc(CNC(=O)C2(c3ccc(Cl)cc3)CC2)cc1	none
Fc1cc(F)cc(NC(=S)Nc2ccccc2N2CCOCC2)c1	none
COc1ccc(NC(=O)CSc2nnc(C)c3ccccc23)cc1	none
Cc1c(N=Cc2nc3ccccc3[nH]2)c(=O)n(-c2ccccc2)n1C	ANO1 activ -13
O=C/C(=C\Nc1ccccn1)c1nc2cc(Cl)ccc2o1	CRFR2-BP antag 80
COc1cccc(CSc2nc(N)cc(N)n2)c1	none
COc1ccc(C2CC(c3cccs3)=NN2c2ccc(C=O)cc2)cc1 (stereo not drawn)	CRFBP-R2 agonist 109 (no result: Cardiac RTF inh, cardiac RTF act, ANO1 activ)
Cc1ccc(CNC(=S)NC2CCC(C(C)(C)C)CC2)cc1 (stereo not drawn)	none
COC(=O)C(Cc1ccc(O)cc1)NC(=O)C1CCN(S(=O)(=O)c2ccc(C)cc2)CC1 (stereo not drawn)	none
O=C(Nc1ccc([N+](=O)[O-])cc1)Nc1ccc(N2CCOCC2)c2nonc12	ANO1 block 100
Cc1cc(C)nc(NN2C(=O)/C(=C/c3ccccc3)SC2=S)n1	none
COc1ccc(OC)c(C(=O)Cn2cnc3ccccc3c2=O)c1	none
CN1CCN(CCCN2c3ccccc3Sc3ccc(Cl)cc32)CC1	ANO1 block 25!
COc1ccc(N(C(=O)Cc2cccs2)C(C(=O)NC2CCCCC2)c2cccn2C)cc1OC (stereo not drawn)	ANO1 activ -5.4
Cc1ccc(S(=O)(=O)NCC(c2ccccc2)N2CCN(CCC#N)CC2)cc1 (stereo not drawn)	none
CCNc1nc(NCC)n2c(SCC(=O)Nc3ccc(CC)cc3)nnc2n1	none
CCCCCn1c(=NC(=O)c2cccnc2)c(C#N)cc2c(=O)n3cccc(C)c3nc21	CRFBP-R2 agonist 63
CCCOc1ccc(C(=O)Nc2ccc(S(=O)(=O)Nc3cc(C)nc(C)n3)cc2)cc1	none
COc1ccc(-c2nc(SCC(=O)N(CC(C)C)c3c(N)n(Cc4ccccc4)c(=O)[nH]c3=O)n[nH]2)cc1	none
CCN1C(=O)c2cccc3c(S(=O)(=O)Nc4ccccc4OC)ccc1c23	CRFBP-R2 agonist 129
O=C(Nc1cccc(C(F)(F)F)c1)N(Cc1ccc(Cl)cc1)CC(O)C(F)(F)F (stereo not drawn)	ANO1 block 100
Cc1c(CCO)sc[n+]1CC(=O)OCCC12CC3CC(CC(C3)C1)C2	none
CC(C)n1c(CSCc2ccc(Cl)cc2Cl)n[nH]c1=S	none
Cc1cc(C(=O)COC(=O)C2=COCCO2)c(C)n1-c1ccccc1	none (no result: ANO1 block)
Cc1ccc(S(=O)(=O)ON2C(=O)c3ccccc3C2=O)c(C)c1	CRFR2-BP antag 63
COc1cc(NC(=O)c2ccc3c(c2)C(=O)N(CCC(C)C)C3=O)c(C(=O)O)cc1OC	CRFR2-BP antag 51
COc1ccccc1CCNC(=O)CCn1nc(C)c2c(C)n(-c3ccccc3)nc2c1=O	CRFR2-BP antag 76
COc1cccc(CN2CCNC(=O)C2CC(=O)NCc2cc(C(C)C)no2)c1 (stereo not drawn)	none
CCOc1ccc(S(=O)(=O)Nc2ccc(F)cc2)c(C)c1C	ANO1 block 25
Clc1ccc(CONc2ncnc3nonc23)c(Cl)c1	ANO1 block 100
O=C(COC(=O)C1(c2ccccc2F)CCCC1)NCc1ccc2c(c1)OCO2	none
CCOc1cc(CNCCSc2nnnn2C)cc(Br)c1OCc1ccccc1F	none
COC(=O)c1c[nH]c(=S)n1Cc1ccccc1	ANO1 activ -5.4 (no result: ANO1 block)

Assay outcomes: PubChem, several laboratories
